# Laboratory results: PubChem BioAssay (NCATS)
# Unmarked numbers belong to inactive results. Results filed as inconclusive are left out. Active and inactive are the calls of the source. Unless noted, calls come from the whole dose curve; as a rule, active = well fitted curve in the direction sought with a large enough effect; inconclusive = small, poorly fitted or top-dose-only effect, or another doubt; inactive = no such curve, though single readings can be large; an effect the other way counts as inactive or inconclusive.
# How the values were obtained:
# [1] = target: Cytochrome P450 1A2 (Homo sapiens) (UniProt P05177); assay: p450-cyp1a2 (AID 410; calls by dose curve; note: potency is the fitted concentration of half-maximal effect)
# Summary of the method: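 Read-out is luminescence from luciferin produced by CYP1A2 demethylation of Luciferin-ME (100uM, at Km). Detection reagent stopped the 60 min NADPH-dependent reaction; signals were normalized to 57 uM furafylline.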
# [2] = Stat Signaling Pathway (AID 446; active = well fitted curve in either direction with a large enough effect, not every such curve was filed as active;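 note: ME-180 cervical cancer cells given 40 pM IL-6 alongside compound; SIE-controlled beta-lactamase reporter measured as 460/530 nm FRET emission ratio; % is set by controls: 0 for no effect and ±100 for the full control effect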); conditions: ME-180 SIE beta-lactamase reporter, IL-6 stimulated, 5 h; at 7.69 µM (top of the series) unless noted
# Summary of the method: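 Emission at 460 and 530 nm (excitation 405 nm) reports SIE-controlled beta-lactamase in ME-180 cells. Cells received compound with 40 pM IL-6 for 5 hrs at 37 C; data scaled between 300 pM IL-6 and 125 nM JAK-inhibitor controls.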
# [3] = target: Glucocorticoid receptor (Homo sapiens) (UniProt P04150); assay: GR-EFC Redistribution (AID 451; calls by dose curve; note: potency is the fitted concentration of half-maximal effect); conditions: CHO-K1 GR-EFC translocation, beta-gal luminescence, 2 h
# Summary of the method: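 CHO-K1 cells expressing nuclear EA and GR-ED fragments of b-gal; compounds titrated up to 46 uM final, 2 h at 37 C. GR nuclear translocation read as complemented b-gal luminescence after 1 h RT detection.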
# [4] = target: Mitogen-activated protein kinase 10 (Mus musculus) (UniProt Q61831); assay: JNK3 AlphaScreen Assay (AID 530; active = well fitted curve in either direction with a large enough effect, not every such curve was filed as active;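 note: kinase came from lysate of stimulated human HepG2 cells; signal reports phosphorylation of biotinylated GST-cJun 1-79 at Ser73 with 10 µM ATP; % is set by controls: 0 for no effect and ±100 for the full control effect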)
# Summary of the method: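 HepG2 lysate (IL-1b/TNFa pre-activated) + biotin-GST-cJun 1-79 + anti-pSer73 cJun; cpd titration, 15 min RT; ATP 10 uM start; Tris pH 7.6, MgCl2, DTT, vanadate; beads in EDTA buffer; AlphaScreen.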
# [5] = target: Cytochrome P450 3A4 (Homo sapiens) (UniProt P08684); assay: qHTS Assay for Activators of Cytochrome P450 3A4 (AID 885); note: nearly all actives have a fitted effect of over 65% in size
# Summary of the method: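 Activators are scored by enhanced luminescence from CYP3A4 conversion of luciferin-PPXE (25uM, equal to KM) to luciferin, after 60 min at RT with an NADPH-regenerating system.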
# [6] = target: Cytochrome P450 2C19 (Homo sapiens) (UniProt P33261); assay: qHTS Assay for Inhibitors and Substrates of Cytochrome P450 2C19 (AID 899); note: potency is the fitted concentration of half-maximal effect; nearly all actives have a fitted effect of over 60% in size
# Summary of the method: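 Signal comes from luciferase acting on luciferin released by CYP2C19-mediated hydroxylation of Luciferin-H EGE, 10uM (KM). Assay mix: 5nM enzyme, 50mM KPO4; 60 min at 37C with NADPH regeneration. Data normalized against 57uM ketoconazole.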
# [7] = target: Dual specificity protein kinase CLK4 (Homo sapiens) (UniProt Q9HAZ1); assay: qHTS Assay for Inhibitors of CDC-like Kinase 4 (Kinase-Glo Assay) (AID 1770); note: nearly all actives have a fitted effect of over 65% in size; note: potency is the fitted concentration of half-maximal effect
# Summary of the method: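 25 nM Clk4 with 100 uM RS repeat peptide and 1 uM ATP (final) in Tris pH7.5, 10 mM MgCl2, 4.5 h at room temperature. Remaining ATP measured by Kinase-Glo luciferase luminescence.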
# [8] = target: Dual specificity protein kinase CLK4 (Homo sapiens) (UniProt Q9HAZ1); assay: qHTS Assay for Inhibitors of CDC-like Kinase 4 (ADP-Glo Assay) (AID 1771); note: nearly all actives have a fitted effect of over 70% in size; note: potency is the fitted concentration of half-maximal effect
# Summary of the method: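 In this ADP-Glo format, 1 uM ATP and 100 uM RS peptide served as substrates for 25 nM Clk4 in Mg2+/EGTA/DTT/Triton buffer; reactions ran 1 hr at room temperature before luminescent ADP quantification.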
# [9] = target: Dual specificity protein kinase CLK4 (Homo sapiens) (UniProt Q9HAZ1); assay: qHTS Assay for Inhibitors of CDC-like Kinase 4 (ADP-FP Assay) (AID 1795); note: nearly all actives have a fitted effect of over 60% in size; note: potency is the fitted concentration of half-maximal effect
# Summary of the method: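 Recombinant Clk4 (6.25 nM) phosphorylated 100 uM RS repeat peptide with 1 uM ATP in 25 mM Tris pH 7.5, 10 mM MgCl2, 0.5 mM EGTA, 2.5 mM DTT, 0.01% Triton X-100 for 1 h. ADP was detected by Transcreener ADP2 competitive fluorescence polarization after 30 min at room temperature.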
# [10] = Primary qHTS for small molecule stabilizers of the endoplasmic reticulum resident proteome: Secreted ER Calcium Modulated Protein (SERCaMP) assay (AID 1508630); note: % is set by controls: 0 for no effect and ±100 for the full control effect
# Summary of the method: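 The SH-SY5Y reporter protocol was run at 3 concentrations up to 38.3 uM (primary) or 11 concentrations (follow-up): 16 h compound, 100 nM thapsigargin for 4 h, then extracellular luciferase luminescence.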
# [11] = AP1 Signaling Pathway (AID 357; active = well fitted curve in either direction with a large enough effect, not every such curve was filed as active;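 note: ME-180 reporter cells stimulated with EGF at its EC50 level; % is set by controls: 0 for no effect and ±100 for the full control effect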); conditions: ME-180 AP-1-bla reporter, EGF-induced, beta-lactamase ratio, 5 h; at 7.69 µM (top of the series) unless noted
# Summary of the method: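 Beta-lactamase reporter under AP-1 response element, ME-180 background. Stimulus: EC50 EGF. Compound exposure 5 h, 37 °C. Detection: CCF4, 2.5 h RT, 460/530 nm. Values: AC50 from titration.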
# [12] = NFAT Signaling Pathway (AID 444; active = well fitted curve in either direction with a large enough effect, not every such curve was filed as active); conditions: Jurkat NFAT-bla M1, carbachol, beta-lactamase ratio, 5 h; at 7.69 µM (top of the series) unless noted
# Summary of the method: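 Jurkat cells with NFAT-driven β-lactamase reporter and co-expressed M1 receptor, stimulated with carbachol (final 1 uM, ~EC50), compound titration, 5 h at 37 °C. CCF4 loaded 1 h at RT; 460/530 nm ratio gave %activity and AC50.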
# [13] = target: Glucocorticoid receptor (Homo sapiens) (UniProt P04150); assay: GR-GFP Redistribution (AID 450;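 active = compounds whose dose series gives a full or clear partial fitted curve of increased nuclear translocation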; note: potency is the fitted concentration of half-maximal effect); conditions: U2OS GR-GFP nuclear translocation, laser cytometry, 2 h
# [14] = target: 3',5'-cyclic-AMP phosphodiesterase 4B (Homo sapiens) (UniProt Q07343); assay: qHTS Assay for Inhibitors of PDE-IV (AID 607; active = well fitted activation curve with a large enough effect in the main read-out, with a control signal flat, not every such curve was filed as active; note: % of control where 0% means no effect)
# Summary of the method: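 The readout is membrane depolarisation from a cAMP-sensing CNG channel, detected with a potential dye at ex 535/em 590. Cells were HEK293-derived (endogenous PDE-IV) at 1000 cells/well, titrated up to 22.9 uM final.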
# [15] = target: Ubiquitin carboxyl-terminal hydrolase 1 (Homo sapiens) (UniProt O94782); assay: Inhibitors of USP1/UAF1: Pilot qHTS (AID 504865);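 note: rhodamine fluorescence freed from ubiquitin-rhodamine substrate followed over time; top concentration of the series differs between compounds; % is set by controls: 0 for no effect and ±100 for the full control effect; nearly all actives have a fitted effect of over 35% in size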
# Summary of the method: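 USP1/UAF1 complex at 1 nM preincubated 15 min at room temperature with compound, then Ub-Rho substrate added at 150 nM final. Fluorescence (480/540 nm) read kinetically in 50 mM HEPES pH 7.8, 0.5 mM EDTA, 1 mM TCEP, 0.1 mg/ml BSA, 0.01% Tween-20.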
# [16] = target: Lysosomal acid glucosylceramidase (Homo sapiens) (UniProt P04062); assay: Glucocerebrosidase-p2 (AID 348; in the data active = potency below about 10 µM; note: potency is the fitted concentration of half-maximal effect); conditions: purified GBA, blue fluorogenic substrate, 40 min
# Summary of the method: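 Normal human glucocerebrosidase (0.2 nM) with blue fluorogenic substrate (80 uM final) in citrate/phosphate pH 5.9 with 10mM sodium taurocholate, 0.01% tween-20; 40 min RT, NaOH/glycine stop; fluorescence Ex 365/Em 440; AC50 from a titration from 0.6 nM upwards.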
# [17] = qHTS Assay for Identification of Small Molecule Agonists for Hypoxia Response Element Signaling Pathway (AID 914; active = well fitted activation curve with a large enough effect in the signal ratio, with a control signal flat, not every such curve was filed as active; the % refers to the signal ratio; note: potency is the fitted concentration of half-maximal effect; for activation: % of control where 0% means no effect); conditions: ME-180 (cervical carcinoma) HRE-bla reporter, beta-lactamase ratio, CoCl2, 17 h; activation: active compounds read high
# Summary of the method: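 A beta-lactamase reporter under hypoxia response element control in ME-180 cells served as the system. Compound titrations plus EC50 CoCl2 ran 17 h at 37 degrees Celsius; AC50 values were fitted from %Activity.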
# [18] = target: Cytochrome P450 3A4 (Homo sapiens) (UniProt P08684); assay: qHTS Assay for Inhibitors and Substrates of Cytochrome P450 3A4 (AID 884); note: potency is the fitted concentration of half-maximal effect; nearly all actives have a fitted effect of over 50% in size
# Summary of the method: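 Luminescent readout of luciferin produced by CYP3A4 (20 nM) dealkylation of Luciferin-PPXE, 25 uM (its KM). NADPH-driven reaction ran 60 min at RT after 10 min compound preincubation; data scaled to 57 uM ketoconazole as 100% inhibition.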
# Chain of Glucocorticoid receptor (Homo sapiens) (P04150 whole entry, looked up, the tested form may be a part): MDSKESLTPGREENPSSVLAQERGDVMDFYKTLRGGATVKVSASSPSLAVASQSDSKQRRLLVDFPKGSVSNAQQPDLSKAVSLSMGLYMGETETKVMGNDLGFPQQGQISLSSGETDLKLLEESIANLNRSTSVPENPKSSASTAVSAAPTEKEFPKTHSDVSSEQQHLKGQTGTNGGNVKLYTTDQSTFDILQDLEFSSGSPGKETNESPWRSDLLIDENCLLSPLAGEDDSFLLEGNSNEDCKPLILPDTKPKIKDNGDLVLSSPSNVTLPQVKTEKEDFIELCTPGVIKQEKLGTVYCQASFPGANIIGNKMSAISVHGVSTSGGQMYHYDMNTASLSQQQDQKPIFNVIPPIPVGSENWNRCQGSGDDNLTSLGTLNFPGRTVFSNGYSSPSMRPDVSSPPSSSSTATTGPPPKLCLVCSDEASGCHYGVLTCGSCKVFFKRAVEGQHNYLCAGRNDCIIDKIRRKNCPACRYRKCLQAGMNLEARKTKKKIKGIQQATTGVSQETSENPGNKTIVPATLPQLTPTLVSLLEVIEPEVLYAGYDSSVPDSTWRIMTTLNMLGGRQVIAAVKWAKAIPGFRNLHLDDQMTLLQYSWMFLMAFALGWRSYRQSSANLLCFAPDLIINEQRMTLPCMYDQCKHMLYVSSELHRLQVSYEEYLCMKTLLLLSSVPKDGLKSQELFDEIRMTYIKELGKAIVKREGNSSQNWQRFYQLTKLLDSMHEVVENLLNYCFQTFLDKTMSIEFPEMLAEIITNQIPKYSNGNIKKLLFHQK
# Chain of Ubiquitin carboxyl-terminal hydrolase 1 (Homo sapiens) (O94782 whole entry, looked up): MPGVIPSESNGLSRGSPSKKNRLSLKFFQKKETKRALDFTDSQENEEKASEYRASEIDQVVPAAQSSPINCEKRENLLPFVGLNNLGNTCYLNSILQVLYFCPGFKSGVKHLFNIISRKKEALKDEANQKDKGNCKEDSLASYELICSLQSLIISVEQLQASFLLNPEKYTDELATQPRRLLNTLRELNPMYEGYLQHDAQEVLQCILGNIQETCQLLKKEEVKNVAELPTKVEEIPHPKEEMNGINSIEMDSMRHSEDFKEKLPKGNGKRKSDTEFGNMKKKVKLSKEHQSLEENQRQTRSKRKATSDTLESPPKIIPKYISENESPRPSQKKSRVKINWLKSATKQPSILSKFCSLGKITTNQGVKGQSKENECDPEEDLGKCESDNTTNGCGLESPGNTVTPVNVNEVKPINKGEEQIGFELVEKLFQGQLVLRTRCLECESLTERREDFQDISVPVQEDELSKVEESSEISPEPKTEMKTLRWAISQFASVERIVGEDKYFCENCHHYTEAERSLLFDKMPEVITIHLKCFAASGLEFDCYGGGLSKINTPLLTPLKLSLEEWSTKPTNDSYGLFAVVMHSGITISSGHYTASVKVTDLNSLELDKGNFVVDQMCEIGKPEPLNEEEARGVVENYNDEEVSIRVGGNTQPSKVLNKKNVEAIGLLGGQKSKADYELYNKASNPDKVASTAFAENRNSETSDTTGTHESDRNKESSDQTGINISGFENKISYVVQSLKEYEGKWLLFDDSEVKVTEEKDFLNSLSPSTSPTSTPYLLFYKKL
# Chain of 3',5'-cyclic-AMP phosphodiesterase 4B (Homo sapiens) (Q07343 whole entry, looked up): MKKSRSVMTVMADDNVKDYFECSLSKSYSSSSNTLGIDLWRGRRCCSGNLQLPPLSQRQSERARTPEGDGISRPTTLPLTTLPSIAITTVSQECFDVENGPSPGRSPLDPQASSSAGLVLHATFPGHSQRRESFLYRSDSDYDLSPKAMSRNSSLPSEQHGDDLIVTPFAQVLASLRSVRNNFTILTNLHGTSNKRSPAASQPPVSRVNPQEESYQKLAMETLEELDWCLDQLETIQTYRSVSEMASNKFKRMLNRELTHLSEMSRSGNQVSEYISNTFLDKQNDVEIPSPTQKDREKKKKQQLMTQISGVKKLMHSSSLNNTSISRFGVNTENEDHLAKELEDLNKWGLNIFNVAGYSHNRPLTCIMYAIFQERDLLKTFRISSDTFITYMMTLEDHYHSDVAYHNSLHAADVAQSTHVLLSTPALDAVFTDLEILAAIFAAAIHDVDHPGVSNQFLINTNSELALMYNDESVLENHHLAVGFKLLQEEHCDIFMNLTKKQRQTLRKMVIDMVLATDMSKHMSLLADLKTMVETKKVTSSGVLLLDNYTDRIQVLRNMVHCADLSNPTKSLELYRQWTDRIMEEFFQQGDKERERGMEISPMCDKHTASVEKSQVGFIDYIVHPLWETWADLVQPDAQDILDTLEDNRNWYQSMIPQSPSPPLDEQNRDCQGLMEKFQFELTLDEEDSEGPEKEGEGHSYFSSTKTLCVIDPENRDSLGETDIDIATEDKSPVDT
# Chain of Cytochrome P450 3A4 (Homo sapiens) (P08684 whole entry, looked up): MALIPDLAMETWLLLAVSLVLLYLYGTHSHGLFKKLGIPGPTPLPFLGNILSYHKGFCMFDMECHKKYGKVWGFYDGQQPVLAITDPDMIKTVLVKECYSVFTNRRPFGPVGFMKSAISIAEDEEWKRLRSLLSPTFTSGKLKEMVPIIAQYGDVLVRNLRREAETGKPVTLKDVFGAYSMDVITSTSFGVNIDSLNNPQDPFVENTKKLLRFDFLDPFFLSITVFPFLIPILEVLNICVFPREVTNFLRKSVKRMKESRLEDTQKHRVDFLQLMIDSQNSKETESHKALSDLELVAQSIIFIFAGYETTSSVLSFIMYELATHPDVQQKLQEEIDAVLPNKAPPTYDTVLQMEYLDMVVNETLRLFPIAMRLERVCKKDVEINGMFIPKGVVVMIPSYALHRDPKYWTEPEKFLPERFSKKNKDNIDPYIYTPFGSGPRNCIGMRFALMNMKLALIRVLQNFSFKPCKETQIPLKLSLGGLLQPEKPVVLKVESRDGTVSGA
# Chain of Lysosomal acid glucosylceramidase (Homo sapiens) (P04062 whole entry, looked up): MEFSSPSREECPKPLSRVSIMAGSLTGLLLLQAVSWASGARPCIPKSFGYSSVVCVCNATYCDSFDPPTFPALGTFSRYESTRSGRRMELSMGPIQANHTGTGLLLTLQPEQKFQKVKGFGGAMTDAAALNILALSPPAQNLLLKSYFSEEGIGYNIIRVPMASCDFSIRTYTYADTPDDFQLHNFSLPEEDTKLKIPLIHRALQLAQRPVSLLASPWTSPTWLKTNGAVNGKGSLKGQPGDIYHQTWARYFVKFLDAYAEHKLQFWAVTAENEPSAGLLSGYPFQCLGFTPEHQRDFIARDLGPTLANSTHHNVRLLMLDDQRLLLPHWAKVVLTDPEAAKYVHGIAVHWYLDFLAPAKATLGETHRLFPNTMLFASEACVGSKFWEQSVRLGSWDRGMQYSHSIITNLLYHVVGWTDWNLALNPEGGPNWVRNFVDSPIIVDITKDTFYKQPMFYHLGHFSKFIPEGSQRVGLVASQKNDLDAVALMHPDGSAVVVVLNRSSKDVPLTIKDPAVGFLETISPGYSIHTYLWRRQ
# Chain of Cytochrome P450 1A2 (Homo sapiens) (P05177 whole entry, looked up): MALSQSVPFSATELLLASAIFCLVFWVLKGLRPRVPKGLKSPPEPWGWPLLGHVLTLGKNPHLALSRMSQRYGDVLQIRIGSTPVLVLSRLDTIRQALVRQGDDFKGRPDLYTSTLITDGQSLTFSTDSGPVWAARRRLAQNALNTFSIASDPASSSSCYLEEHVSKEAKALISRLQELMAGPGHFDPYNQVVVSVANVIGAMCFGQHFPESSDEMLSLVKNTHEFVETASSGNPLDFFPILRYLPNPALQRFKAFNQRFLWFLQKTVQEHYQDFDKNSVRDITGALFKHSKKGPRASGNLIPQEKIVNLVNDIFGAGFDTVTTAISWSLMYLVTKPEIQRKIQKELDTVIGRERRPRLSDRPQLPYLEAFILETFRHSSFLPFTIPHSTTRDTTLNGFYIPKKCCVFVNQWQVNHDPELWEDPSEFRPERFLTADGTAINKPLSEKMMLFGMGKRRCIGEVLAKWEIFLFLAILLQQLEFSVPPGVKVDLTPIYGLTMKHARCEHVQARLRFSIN
# Chain of Dual specificity protein kinase CLK4 (Homo sapiens) (Q9HAZ1 whole entry, looked up): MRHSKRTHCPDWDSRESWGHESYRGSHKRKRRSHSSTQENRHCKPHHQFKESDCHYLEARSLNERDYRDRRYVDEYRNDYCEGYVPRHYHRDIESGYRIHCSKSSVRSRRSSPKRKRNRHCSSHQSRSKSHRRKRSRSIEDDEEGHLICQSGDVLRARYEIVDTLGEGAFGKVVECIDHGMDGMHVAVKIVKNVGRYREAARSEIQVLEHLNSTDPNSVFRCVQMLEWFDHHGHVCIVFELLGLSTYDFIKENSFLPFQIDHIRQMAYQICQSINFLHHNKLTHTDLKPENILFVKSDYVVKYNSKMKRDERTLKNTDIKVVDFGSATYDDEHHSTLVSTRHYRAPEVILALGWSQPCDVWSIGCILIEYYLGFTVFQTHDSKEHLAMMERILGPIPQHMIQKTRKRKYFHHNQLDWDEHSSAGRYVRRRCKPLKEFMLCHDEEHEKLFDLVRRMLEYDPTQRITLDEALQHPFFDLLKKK
# Chain of Cytochrome P450 2C19 (Homo sapiens) (P33261 whole entry, looked up): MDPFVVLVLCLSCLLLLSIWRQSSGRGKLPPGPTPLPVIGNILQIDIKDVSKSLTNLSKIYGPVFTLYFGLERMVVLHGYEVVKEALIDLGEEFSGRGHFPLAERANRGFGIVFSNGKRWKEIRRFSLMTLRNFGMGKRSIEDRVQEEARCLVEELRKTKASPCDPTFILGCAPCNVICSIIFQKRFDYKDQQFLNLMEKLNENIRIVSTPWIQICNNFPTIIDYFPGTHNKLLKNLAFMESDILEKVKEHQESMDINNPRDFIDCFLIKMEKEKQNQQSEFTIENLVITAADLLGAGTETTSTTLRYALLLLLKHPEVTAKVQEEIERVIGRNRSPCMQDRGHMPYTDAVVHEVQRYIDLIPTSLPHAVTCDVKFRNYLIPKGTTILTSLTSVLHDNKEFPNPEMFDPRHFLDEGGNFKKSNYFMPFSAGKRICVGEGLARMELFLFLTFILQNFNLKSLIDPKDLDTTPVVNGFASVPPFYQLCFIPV
Compound,Potency [1],"activity, negative = inhibition [2] [%]",Potency [3] [µM],Potency [4],Potency [5],Potency [6],Potency [7],Potency [8],Potency [9],outcome [10],"activity change, negative = inhibition [11] [%]","activity change, negative = inhibition [12] [%]",Potency [13] [µM],Potency [14],Potency [15],Potency [16] [µM],Potency [17],Potency [18],activation [17] [%]
COc1cccc(-c2ccc3ncnc(N4CCOCC4)c3c2)c1,1 µM (active),8.65,> 46,inactive,inactive,3.98 µM (active),1.41 µM (active),1.58 µM (active),1.12 µM (active),inactive,–,–,–,–,–,–,–,–,–
COCCn1c(=O)c(-c2ccc(Cl)cc2)nc2cnc(N(C)C)nc21,1 µM (active),–,> 46,–,–,–,inactive,inactive,inactive,inactive,-3.17,-3.15,> 9.22,inactive,inactive,–,–,–,–
CCNc1ncc2nc(-c3ccccc3)c(=O)n(Cc3cccc(OC)c3)c2n1,–,–,> 46,inactive,inactive,–,inactive,inactive,inactive,inactive,–,–,> 9.22,–,inactive,> 11.4,3.16 µM (active),–,–
c1csc(CNc2ncncc2-c2ccoc2)c1,2 µM (active),-10.5,> 46,inactive,inactive,–,inactive,inactive,–,inactive,-12.1,3.52,> 46,inactive,–,> 11.4,–,2 µM (active),2.26
COc1ccc2[nH]cc(CCNc3cc(-c4ccc(C(=O)N(C)C)cc4)ncn3)c2c1,20 µM (active),-10.6,> 46,inactive,inactive,–,10 µM (active),10 µM (active),–,inactive,-10.4,0.0562,> 46,inactive,inactive,> 11.4,–,6.31 µM (active),–
c1cncc(-c2ccc3ncnc(NCCN4CCOCC4)c3c2)c1,1 µM (active),2.95,> 46,inactive,inactive,–,15.8 µM (active),17.8 µM (active),–,inactive,-1.94,26,> 46,inactive,inactive,> 11.4,–,–,–
COc1ncc2nc(-c3cccs3)c(=O)n(Cc3ccc(F)cc3)c2n1,3.16 µM (active),–,> 46,inactive,inactive,–,inactive,inactive,–,inactive,22.6,8.73,> 9.22,inactive,inactive,> 11.4,–,3.16 µM (active),–
